# TGFb SMAD3 inh: TGF-b pathway inhibition. actives 1.2% (n = 410,000). Potency, µM (series often up to 46.1 µM), for the others: at the highest dose activity, negative = inhibition, most hits filed as inhibitors. HepG2 CAGA-GFP TGF-b/SMAD3 reporter, GFP fluorescence, 18 h; TGF-beta stimulated, 500 pg/mL final. AID 588855; note: potency is the fitted concentration of half-maximal effect; % is set by controls: 0 for no effect and ±100 for the full control effect; nearly all actives have a fitted effect of over 65% in size
#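 Per well, imaged GFP fluorescence of HEPG2 CAGA-GFP cells gives the signal; cells get compound, then TGF-beta (500 pg/mL final), 18 h at 37 degrees C; %Activity versus -TGF-beta and +DMSO controls.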
# DT40 TDP1 no CPT: qHTS for Inhibitors of human tyrosyl-DNA phosphodiesterase 1 (TDP1): qHTS in cells in absence of CPT; DT40 Tdp1-/- hTDP1 cells, no CPT, ATP luminescence, 48 h; Potency, µM (titrated, usually from 46.2 µM), for inactives: at the top dose activity change, negative = growth inhibition, hits mostly inhibitors; actives 15% (n = 420,000); AID 686978, 2013; note: potency is the fitted concentration of half-maximal effect; % is set by controls: 0 for no effect and ±100 for the full control effect; nearly all actives have a fitted effect of over 55% in size
#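 Growth kinetics read by CellTiter-Glo luminescence after ≥48 hr at 37 °C. Cells: DT40 Tdp1-/- stably carrying human TDP1, 400 per well, compound exposure in the absence of CPT (DMSO vehicle).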
# IL-1B inflam inh: inflammasome signaling inhibition, IL-1 beta readout | THP-1 LPS/ATP IL-1B secretion, AlphaLISA, 16 h; active compounds read low | activity change, % at 57.5 µM | actives 4.7% (n = 360,000) | AID 743279; in the data active = activity change below about -50%; inconclusive = mostly about -30% to -49%; note: % is set by controls: 0 for no effect and ±100 for the full control effect
#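 THP-1 cells pretreated 1 hr with compounds (up to 57.5 uM final), then stimulated with LPS (250 ng/mL final) plus ATP (1.25 mM final); secreted IL-1B measured by AlphaLISA after 16 hr, decreased signal indicating inhibition.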
# TDP1 cell CPT: DT40-hTDP1 cell growth loss with CPT; actives 12% (n = 420,000); Potency, µM (doses to about 46.2 µM), inactives show at the highest dose activity change, negative = growth inhibition, usual class: inhibitors; chicken DT40 Tdp1-/-;hTDP1 cells + 20 nM CPT, ATP luminescence, 48 h; note: potency is the fitted concentration of half-maximal effect; % is set by controls: 0 for no effect and ±100 for the full control effect; nearly all actives have a fitted effect of over 55% in size
#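 Chicken DT40 Tdp1-/- cells complemented with human TDP1, 400 cells/well, exposed to compounds plus 20 nM camptothecin for at least 48 h at 37 C; viability read as ATP content by CellTiter-Glo luminescence.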
# HepG2 tox: HepG2 cytotoxicity, counter-screen for TGF-b inhibitors; HepG2 CAGA-GFP viability, ATP luminescence, 18 h; Potency, µM (series often up to 46.1 µM), for inactives: at the top dose activity change, negative = cytotoxicity, most hits filed as cytotoxic; actives 0.76% (n = 410,000); note: potency is the fitted concentration of half-maximal effect
#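 CellTiter-Glo luminescence gave cytotoxicity after 18 hours at 37 degrees C. The cells were HepG2 CAGA-GFP in 1% FBS DMEM, stimulated with 500 pg/mL TGF-beta after compound addition. %Activity was normalised to no-cell wells (complete cell-killing) and DMSO (no toxicity), and curves were fitted and classified.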
# ASM inhibitor: blocks human secretory acid sphingomyelinase | Potency, µM (series often up to 57.5 µM), for the others: at the highest dose activity change, negative = inhibition, hits mostly inhibitors | actives 0.006% (n = 340,000) | P17405 | placental ASM, HMU-PC fluorogenic substrate, 60 min; note: potency is the fitted concentration of half-maximal effect
# Target sequence (P17405 47-631 limits assumed): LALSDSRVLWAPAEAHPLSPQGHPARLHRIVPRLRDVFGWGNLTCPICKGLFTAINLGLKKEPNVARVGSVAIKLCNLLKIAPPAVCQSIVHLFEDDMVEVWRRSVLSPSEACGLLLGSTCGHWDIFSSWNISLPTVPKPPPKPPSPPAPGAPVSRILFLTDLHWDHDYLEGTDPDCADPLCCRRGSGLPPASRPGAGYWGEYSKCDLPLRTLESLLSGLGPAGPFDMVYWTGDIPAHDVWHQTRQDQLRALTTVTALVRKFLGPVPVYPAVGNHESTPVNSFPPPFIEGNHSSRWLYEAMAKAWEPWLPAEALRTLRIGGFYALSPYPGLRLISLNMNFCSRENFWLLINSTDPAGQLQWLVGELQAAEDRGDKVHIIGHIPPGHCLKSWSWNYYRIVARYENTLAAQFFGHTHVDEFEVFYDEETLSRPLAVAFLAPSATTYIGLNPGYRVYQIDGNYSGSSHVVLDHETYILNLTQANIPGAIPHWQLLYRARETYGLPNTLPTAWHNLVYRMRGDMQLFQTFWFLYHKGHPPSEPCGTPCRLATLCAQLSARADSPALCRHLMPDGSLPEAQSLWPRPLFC
#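 Fluorogenic HMU-PC substrate (9 uM final) is turned over by placental ASM in 60 min at 37 C after a 10 min compound preincubation. Reaction ended by alkaline stop (pH 10), with fluorescence read at 386/447 nm.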
# * = called active by the depositor; ? = inconclusive; . = no result shown. An excerpt weighted towards active compounds, which were near 19% of everything screened. Unless noted, calls come from the whole dose curve; as a rule, active = well fitted curve in the direction sought with a large enough effect; inconclusive = small, poorly fitted or top-dose-only effect, or another doubt; inactive = no such curve, though single readings can be large; an effect the other way counts as inactive or inconclusive.
SMILES,TGFb SMAD3 inh,DT40 TDP1 no CPT,IL-1B inflam inh,TDP1 cell CPT,HepG2 tox,ASM inhibitor
CCOC(=O)c1[nH]c2ccccc2c1NC(=O)C(C)(C)C,17%,-24%,28,-1%,-8%,6%
O=C1c2ccccc2NC(c2ccccc2F)N1NS(=O)(=O)c1ccccc1 (configuration not stated),0%,-13%,-4,14%,2%,29%
CCOc1cc(/C=C/C(=O)c2ccc3c(c2)OCCO3)ccc1OCC(=O)N(C)C,-28%,23µM*,-104*,-95%,-30%,65%
CC(=O)Nc1ccc(NS(=O)(=O)c2ccc(-c3cnc(C4CC4)o3)cc2)cc1,-3%,6%,3,-26%,-23%,-2%
CC#Cc1cc2c(cc1O)CCC1C2CCC2(C)C(O)CCC12 (configuration not stated),?,2.3µM*,0,2.9µM*,-1%,-2%
CCOc1ccc(S(=O)(=O)Nc2ccc(C(=O)NCC3(N4CCCCC4)CCCCC3)cc2)cc1,?,21µM*,-10,?,-16%,-3%
O=C(NC1CCC(O)CC1)c1ccc(NS(=O)(=O)c2cccc([N+](=O)[O-])c2)cc1 (configuration not stated),1%,1%,4,-25%,-1%,3%
O=C(Cc1ccccc1)NNC(=O)Cc1ccccc1,1%,2%,-1,5%,-9%,11%
O=C1C(=O)c2c(C(=O)c3ccccc3)coc2-c2ccccc21,8.9µM*,2.1µM*,?,3.3µM*,13µM*,-2%
O=C(NCCCN1CCN(c2ccc(F)cc2)CC1)Nc1ccccc1Cl,-28%,?,.,21µM*,-38%,.
CCN(CC)C(=O)CN(c1cc2c(cc1OC)oc1ccccc12)S(=O)(=O)c1ccccc1,?,?,-12,18µM*,6%,-6%
COc1ccc(NC(=O)Nc2ccc3c(c2)C(=O)N([C@H](C)CO)C[C@H](C)[C@@H](CN(C)C(=O)Nc2ccccc2)O3)cc1,-1%,2%,-2,0%,-12%,-2%
CC(C)(C)Cc1nnc(NC(=O)CSc2ccccc2)s1,-9%,?,0,?,-15%,0%
CC(=O)c1ccc(NC(=O)C2CCCN(c3ncnc4c3nc3n4CCCCC3)C2)cc1 (configuration not stated),15%,13µM*,-61*,?,3%,-9%
CN1CCN(C(=O)c2ccccc2NC(=O)c2sc3ccccc3c2Cl)CC1,2%,?,-20,?,-4%,-1%
CC(NC(=O)c1cc(S(=O)(=O)N2CCOCC2)ccc1F)c1ccc(-n2ccnc2)cc1 (configuration not stated),-3%,13%,-8,6%,-14%,-1%
O=C(CSc1nc2ccccc2n1Cc1ccc(F)c(Cl)c1)N1CCN(c2ccc(F)cc2)CC1,-6%,9.2µM*,.,18µM*,-4%,.
C(=C1c2ccccc2-c2ccccc21)c1ccncc1,?,23µM*,-78*,?,-9%,63%
Cc1ccccc1/C=C\c1nc2ccccc2c(=O)[nH]1,?,16µM*,0,26µM*,-38%,-4%
CC(C)(C)C1CCC(C(=O)Nc2ccccc2N2CCOCC2)CC1 (configuration not stated),0%,?,4,?,-11%,-1%
Cc1cc(N2CCN(C(=O)c3ccco3)CC2)n2nc(C)c(-c3ccccc3)c2n1,-3%,23µM*,?,23µM*,-32%,48%
COc1ccc(-c2cnc3c(NC(C)=O)cc(-c4cc(F)ccc4OC)cn23)cc1OC,-14%,5.8µM*,-2,5.2µM*,-27%,.
CCN(CC)CCSc1nc2c([nH]1)c(=S)n(C)c(=O)n2C,0%,5.2µM*,-24,4.1µM*,3%,1%
CNC(=S)Nc1cc(OC)ccc1OC,-3%,-16%,-2,-15%,9%,3%
O=C(CSc1nc2ccccc2n1Cc1ccccc1F)NCc1ccccc1,21%,16µM*,.,?,-21%,.
SMILES,TGFb SMAD3 inh,DT40 TDP1 no CPT,IL-1B inflam inh,TDP1 cell CPT,HepG2 tox,ASM inhibitor
CCN(CC(=O)NCc1cccs1)C(=O)c1ccc(NS(=O)(=O)c2ccc(C(C)=O)cc2)cc1,0%,2%,-3,-15%,5%,1%
COc1cc(/C=C/C(=O)N2CCC=CC2=O)cc(OC)c1OC,?,1.8µM*,-103*,2.1µM*,-90%,4%
CC(C)OC(=O)c1c(-c2ccc(C(C)C)cc2)csc1NC(=O)C1CCCO1 (configuration not stated),-1%,15µM*,16,?,-32%,?
O=C(NCC(c1ccco1)N1CCCC1)c1cc2ccccc2s1 (configuration not stated),-6%,-11%,-4,-23%,-28%,1%
Cn1cccc1C(=O)N1CCC2(CCCN(C(=O)Nc3cccc(F)c3)C2)CC1,.,?,.,3%,.,.
CC(=O)NC(Cc1ccc([N+](=O)[O-])cc1)C(=O)NCC(N)C(=O)c1ccccc1 (configuration not stated),.,5.6µM*,.,22µM*,.,.
CCc1ccc(NC(=O)c2ccc(OC)c([N+](=O)[O-])c2)cc1,4%,1%,-8,3%,-1%,-6%
COC1=CC(=O)CC(C)C12Oc1c(Cl)c(OC)cc(OC)c1C2=O (configuration not stated),16%,?,-15,?,-3%,-1%
C#CCNC(=O)C[C@@H]1C[C@@]2(C(=O)OC)CCCCC=C2N(Cc2cccc3ccccc23)C1=O,.,?,-1,?,.,.
CCOc1ccc(-n2c(SCC(=O)N3CCOCC3)nc3c([nH]c4ccccc43)c2=O)cc1,2%,?,.,-17%,-3%,.
C/C(=N\NC(=O)CNC(=O)c1cccs1)c1ccc(Cl)c(Cl)c1,-21%,?,-19,2.6µM*,-5%,-5%
Cc1cc(=O)oc2cc(OCC(=O)Nc3ccc4[nH]c(=O)[nH]c4c3)ccc12,6%,-7%,3,-27%,10%,36%
Cc1nnc2ccc(-c3ccc(NS(=O)(=O)c4ccc(F)cc4F)cc3)nn12,24%,?,65,-11%,0%,-3%
O=C(NC1CCC(=O)N(CCSc2ccccc2)CC1)OCc1ccccc1 (configuration not stated),-13%,16µM*,15,?,-28%,-2%
FC(F)(F)c1cccc(NC(=S)NNC(=S)NCc2ccccc2)c1,?,26µM*,-15,?,-41%,-3%
Cc1ccc(NC(=O)Nc2nc3c(s2)CCCCCC3)cc1C,2%,13µM*,.,13µM*,-79%,.

# Compound activity as filed in PubChem.
